# M1 ag: human M1 muscarinic receptor agonists, primary screen, Fluo-8 calcium fluorescence, CHO-K1 cells, HTS | Muscarinic acetylcholine receptor M1 (Homo sapiens), P11229 | CHO-K1 hM1, agonist mode; 0% DMSO, 100% acetylcholine EC100 | activation, % at 3 µM | 360,000 compounds, 0.33% hits | AID 588814, 2011;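 active means activation above the run's mean compound activation plus 3 SD, cut at about 16% in these data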;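 further: peak over basal fluorescence ratio within a 140 s kinetic read after compound addition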
# Target sequence (P11229 whole entry, looked up): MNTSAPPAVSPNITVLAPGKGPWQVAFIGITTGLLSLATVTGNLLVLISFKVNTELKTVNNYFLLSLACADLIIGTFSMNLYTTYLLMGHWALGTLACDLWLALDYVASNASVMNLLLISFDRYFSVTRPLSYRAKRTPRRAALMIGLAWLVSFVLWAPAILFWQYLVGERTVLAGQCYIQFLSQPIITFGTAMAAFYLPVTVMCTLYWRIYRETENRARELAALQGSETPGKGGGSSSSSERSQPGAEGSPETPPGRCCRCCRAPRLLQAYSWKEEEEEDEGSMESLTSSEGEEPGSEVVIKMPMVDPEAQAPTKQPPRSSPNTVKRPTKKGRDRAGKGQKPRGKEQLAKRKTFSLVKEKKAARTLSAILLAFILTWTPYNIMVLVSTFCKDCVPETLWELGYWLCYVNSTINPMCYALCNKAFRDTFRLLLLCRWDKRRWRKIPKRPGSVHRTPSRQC
# M1 PAM parental: nonselective calcium activators in parental CHO-K1 cells, primary screen, counter-screen for M1 PAM project, cell-based, Fluo-8 calcium fluorescence, full deck, 1536-well. ATP EC20; 0% at ATP EC20, 100% at ATP max. AID 602247, 2012. activation, % at 3 µM. 360,000 compounds, 0.02% hits;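 active means activation above the run cutoff, the mean activation of all test compounds plus 3 SD, cut at about 40% in these data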;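 further: peak over basal fluorescence ratio in a 140 s read after ATP addition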
# CHRM1 PAM: human M1 muscarinic receptor positive allosteric modulators, primary screen, CHO-K1 cells, Fluo-8 calcium fluorescence, 1536-well | CHO-K1 hM1, ACh EC20; 0% = ACh EC20, 100% = maximal ACh | activation, % at 3 µM | 360,000 compounds, 0.088% hits | Muscarinic acetylcholine receptor M1 (Homo sapiens), P11229; in the data active means activation above about 19%, passing the limit was not always enough
# M1 ag parental: counter-screen for M1 agonists: effect in parental CHO-K1 cells. Fluo-8 calcium fluorescence; scaled to maximal ATP response, vehicle zero. activation, % at 3 µM. 360,000 compounds, 0.48% hits; in the data active means activation above about 15%;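 further: untransfected CHO-K1 host cells lacking M1 receptor as counterscreen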
# CHRM1 antagonist: human M1 muscarinic receptor antagonists, primary screen, CHO-K1 cells, Fluo-8 calcium fluorescence, 1536-well | inhibition, % at 3 µM | CHO-K1 hM1, ACh EC80 antagonist | Muscarinic acetylcholine receptor M1 (Homo sapiens), P11229 | AID 588852, 2011 | 360,000 compounds, 1.3% hits;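 active means percent inhibition above its own plate's cutoff, namely the mean of that plate's compound wells plus 3 SD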;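 further: peak over basal fluorescence ratio during 140 s after agonist addition; 0% = ACh EC80 plus DMSO and 100% = DMSO alone without agonist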
# CHO-K1 Ca antag: counter-screen for M1 antagonists: effect in parental CHO-K1 cells; ATP-induced calcium, Fluo-8 fluorescence; 360,000 compounds, 0.6% hits; AID 602250; inhibition, % at 3 µM;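 active means inhibition above a per-plate cutoff, the plate's mean sample inhibition plus 3 SD, cut at about 24% in these data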;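 further: 0% = DMSO plus EC80 ATP and 100% = DMSO alone without ATP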
# The depositor's hits bear a star; · = not tested or not shown. Rows were chosen to be rich in hits. Some 2.3% of all compounds tested hit in one or more screens of this group.
SMILES,M1 ag,M1 PAM parental,CHRM1 PAM,M1 ag parental,CHRM1 antagonist,CHO-K1 Ca antag
COc1ccc(-c2nnc(-c3ccc(N(C)C)cc3)o2)cc1,-1,16,9,1,-8,-38
Cc1ccc(C(=O)NCC(=O)Nc2ccc(Cl)cc2)s1,0,10,10,0,-15,-9
Cc1noc(C)c1C(c1ccccc1)S(=O)(=O)c1ccccc1 (centres undefined),-8,-11,8,0,-12,28*
CC1(Cc2cc(Cl)ccc2C(F)(F)F)C(=O)Nc2cc(C(F)(F)F)ccc21 (centres undefined),-4,21,-2,0,0,-12
O=C(COc1ccc(S(=O)(=O)NCc2ccccc2)cc1)NCc1cccnc1,-6,0,16,1,-18,-23
COc1ccc(NC(=S)NC(=O)Cc2ccccc2)c(OC)c1,7,15,10,7,-11,-11
COc1ccc(NC(=S)NC(=O)Cc2ccccc2)cc1,-1,12,5,10,-10,-1
CCN(C(=O)COC(=O)c1cc2ccccc2cc1OC)c1c(N)n(Cc2ccccc2)c(=O)[nH]c1=O,-1,-7,10,0,-2,-14
COc1cccc(N2CC(C(=O)Nc3nnc(SCc4ccccn4)s3)CC2=O)c1 (centres undefined),-2,25,-5,2,11,-14
Cc1cccc(CN2C(=O)/C(=C\c3ccc(C(=O)NCCN4CCOCC4)cc3)Sc3ccccc32)c1,1,17,-11,7,33*,-1
NC(=O)C1CCN(C(=O)CSc2nc3ccccc3s2)CC1,0,-7,-4,0,8,24*
CC12CCC3(CO)COC(c4ccccc4O1)C2C3 (centres undefined),-2,10,7,1,-9,-23
CCn1nc(C)c(CN2CCCC(CO)(Cc3ccccc3)C2)c1C (centres undefined),-8,11,2,0,-8,-12
CCCCNC(=O)C1(C)CCN1C(=O)c1cccnc1Oc1ccccc1 (centres undefined),-1,6,7,0,-13,2
Cc1cc(C(=O)N(C)CC2CCCN(CCc3ccc(F)cc3)C2)c(C)o1 (centres undefined),-7,10,-17,0,19,-7
COc1ccc(C)cc1N/C(N)=N/c1nc(C)cc(C)n1,-11,24,7,3,-8,-11
CC1=CC(C)(C(Cl)(Cl)Cl)C(C)=CC1=NO (centres undefined),-9,4,-9,0,10,-1
COc1ccccc1OCC(=O)NNC(=O)C1CCN(c2ncnc3sc(C)c(C)c23)CC1,-3,0,-12,8,12,-12
O=C(CSc1nc2ccc([N+](=O)[O-])cc2s1)c1ccc2ccccc2c1,1,-9,8,1,-7,-11
Cc1nc([N+](=O)[O-])c(SCC(N)=O)n1Cc1ccccc1,-11,13,1,0,3,-10
O=C1N(c2ccccc2)C[C@@H]2C[C@@H](c3cccs3)N3CCC[C@@]123,-9,-15,-26,0,90*,4
Cc1nnc(SCc2cc(=O)[nH]c(N3CCCCC3)n2)s1,-4,14,1,0,-2,-5
c1ccc2c(c1)[nH]c1ccncc12,18*,16,1,1,-3,-12
COC(=O)C[C@H]1C[C@@H]2c3cc(NC(=O)CN(C)C)ccc3O[C@@H]2[C@H](CO)O1,-1,17,9,1,-19,-11
COc1ccccc1C(CNC(=O)c1cccc(S(=O)(=O)Nc2ccc(C)cc2)c1)N(C)C (centres undefined),-5,-4,-24,1,99*,-8
SMILES,M1 ag,M1 PAM parental,CHRM1 PAM,M1 ag parental,CHRM1 antagonist,CHO-K1 Ca antag
C/C(=N/OC(=O)c1c(-c2ccccc2Cl)noc1C)c1cnccn1,-3,6,-20,2,74*,-1
O=c1c2ccc([N+](=O)[O-])cc2ncn1CCOc1ccc(Cl)cc1,-1,0,-15,6,44*,4
CCc1ccc(CN2CCC(Oc3ccc(C(=O)N4CCCCC4)cc3)CC2)cc1,-5,2,-21,4,42*,-8
CCN(CC)c1ccc(N2C(=NC(=O)C3CC3)SC3CS(=O)(=O)CC32)cc1 (centres undefined),-3,14,12,0,-8,-14
CCN1C/C(=C/c2ccc(N3CCOCC3)cc2)C(=O)/C(=C/c2ccc(N3CCOCC3)cc2)C1,23*,6,-9,34*,31,27*
Cc1ccc(C)c(C(=O)OCC(=O)Nc2ccc(N3CCOCC3)cc2)c1,3,12,25*,1,-24,-19
CC1CCN(C(=O)CSc2nc3c(c(=O)n2C)SC(C)C3)CC1 (centres undefined),-3,9,-1,1,1,-5
CCOc1ccc(Nc2nnc(SCc3nc4ccccc4c(=O)[nH]3)s2)cc1,-5,-5,2,0,-4,-1
CCNC(=O)C1CCCN(C(=O)c2ccccc2)CC1 (centres undefined),-4,-9,-2,0,3,13
CCOC(=O)c1ccc(N=C2SC(C(=O)NCCc3ccccc3)CC(=O)N2C)cc1 (centres undefined),-5,-12,-1,1,8,-9
COc1ccc(C(=O)NC2CCCc3ccccc32)cc1[N+](=O)[O-] (centres undefined),-8,18,-2,1,1,-6
CC(C)N1CCN(C(=O)c2ccc(OC3CCN(CCc4ccccc4)CC3)cc2)CC1,-6,7,-20,0,43*,0
COC(=O)C1=C(C)Nc2nc3ccccc3n2C1c1cc(OC)c(OC)c(OC)c1 (centres undefined),-5,20,1,17*,-8,0
COc1cccc(S(=O)(=O)Nc2cccc(C(=O)N3CCOCC3)c2)c1,-7,16,-21,1,54*,-6
CCOC(=O)c1[nH]c2ccc(F)cc2c1NC(=O)Nc1ccccc1OC,-5,10,5,16*,-10,-1
CN1CCN(C=Nc2nc3ccccc3nc2N2CCCC2)CC1,-5,3,-18,0,34*,-11
CCOCCCn1c(SCC(=O)Nc2ccccc2)nc2ccccc2c1=O,-6,-24,-2,0,0,35*

# Bioassay records: PubChem BioAssay, The Scripps Research Institute Molecular Screening Center
